# DT40 TDP1 no CPT – qHTS for Inhibitors of human tyrosyl-DNA phosphodiesterase 1 (TDP1): qHTS in cells in absence of CPT; DT40 Tdp1-/- hTDP1 cells, no CPT, ATP luminescence, 48 h; Potency, µM (titrated, usually from 46.2 µM), for the others: at the highest dose activity change, negative = growth inhibition, hits mostly inhibitors; hit rate 15% among 420,000; AID 686978, 2013; also: potency is read from the fitted curve at half-maximal effect; % is scaled to controls: 0 for no effect and ±100 for the full control effect; nearly all actives have a fitted effect of over 55% in size
#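 Camptothecin absent (DMSO only). Human TDP1-complemented DT40 knockout cells, 400 cells/well, 37 °C for minimum 48 hr; ATP measured via CellTiter-Glo, 30 min dark incubation, luminescence.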
# HepG2 viability – HepG2 cytotoxicity, counter-screen for TGF-b inhibitors. HepG2 CAGA-GFP viability, ATP luminescence, 18 h. Potency, µM (top dose mostly 46.1 µM), for inactives: at the top dose activity change, negative = cytotoxicity, most hits filed as cytotoxic. hit rate 0.76% among 410,000. AID 588856; also: potency is read from the fitted curve at half-maximal effect
#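 HepG2 CAGA-GFP cells (1000/well, DMEM with 1% FBS) received compound, then TGF-beta at 500 pg/mL final, and were incubated 18 hours at 37 degrees C. Viability was read by CellTiter-Glo luminescence. Media-only wells were set as complete cell-killing and DMSO as no toxicity.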
# DT40 TDP1 CPT – DT40-hTDP1 cell growth loss with CPT; Potency, µM (series often up to 46.2 µM), inactives show at the top dose activity change, negative = growth inhibition, most hits filed as inhibitors; hit rate 12% among 420,000; chicken DT40 Tdp1-/-;hTDP1 cells + 20 nM CPT, ATP luminescence, 48 h; AID 686979; also: potency is read from the fitted curve at half-maximal effect; % is scaled to controls: 0 for no effect and ±100 for the full control effect; nearly all actives have a fitted effect of over 55% in size
#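 Chicken DT40 Tdp1-/- cells complemented with human TDP1, 400 cells/well, exposed to compounds plus 20 nM camptothecin for at least 48 h at 37 C; viability read as ATP content by CellTiter-Glo luminescence.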
# IL-1B inflam inh – inflammasome signaling inhibition, IL-1 beta readout; THP-1 LPS/ATP IL-1B secretion, AlphaLISA, 16 h; stronger effect = lower value; activity change, % at 57.5 µM; hit rate 4.7% among 360,000; AID 743279; in the data active = activity change below about -50%; inconclusive = mostly about -30% to -49%; also: % is scaled to controls: 0 for no effect and ±100 for the full control effect
#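 Secreted IL-1B measured by AlphaLISA bead assay after 16 h compound exposure of THP-1 cells; compounds (final up to 57.5 uM) added 1 h before LPS (250 ng/mL) and ATP (1.25 mM) stimulation; lower signal means less secretion.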
# TGFb inhibitor – inhibitors of TGF-b signaling; HepG2 CAGA-GFP TGF-b/SMAD3 reporter, GFP fluorescence, 18 h; TGF-beta stimulated, 500 pg/mL final; Potency, µM (top dose mostly 46.1 µM), for inactives: top-dose activity, negative = inhibition, usual class: inhibitors; hit rate 1.2% among 410,000; also: potency is read from the fitted curve at half-maximal effect; % is scaled to controls: 0 for no effect and ±100 for the full control effect; nearly all actives have a fitted effect of over 65% in size
#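 Inhibition of TGF-beta-driven CAGA-GFP reporter expression in HEPG2 cells is measured by cellular GFP fluorescence after 18 h stimulation with 500 pg/mL recombinant TGF-beta in 1% FBS medium at 37 degrees C.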
# TDP1 inh – blocks human tyrosyl-DNA phosphodiesterase 1. Q9NUW8. Potency, µM (titrated, usually from 130 µM), without a hit: at the highest dose activity change, negative = inhibition, hits mostly inhibitors. recombinant TDP1, AlphaScreen DNA substrate cleavage. AID 485290. hit rate 0.28% among 350,000; also: potency is read from the fitted curve at half-maximal effect; % is scaled to controls: 0 for no effect and ±100 for the full control effect; nearly all actives have a fitted effect of over 40% in size
# Target sequence (Q9NUW8 whole entry, looked up): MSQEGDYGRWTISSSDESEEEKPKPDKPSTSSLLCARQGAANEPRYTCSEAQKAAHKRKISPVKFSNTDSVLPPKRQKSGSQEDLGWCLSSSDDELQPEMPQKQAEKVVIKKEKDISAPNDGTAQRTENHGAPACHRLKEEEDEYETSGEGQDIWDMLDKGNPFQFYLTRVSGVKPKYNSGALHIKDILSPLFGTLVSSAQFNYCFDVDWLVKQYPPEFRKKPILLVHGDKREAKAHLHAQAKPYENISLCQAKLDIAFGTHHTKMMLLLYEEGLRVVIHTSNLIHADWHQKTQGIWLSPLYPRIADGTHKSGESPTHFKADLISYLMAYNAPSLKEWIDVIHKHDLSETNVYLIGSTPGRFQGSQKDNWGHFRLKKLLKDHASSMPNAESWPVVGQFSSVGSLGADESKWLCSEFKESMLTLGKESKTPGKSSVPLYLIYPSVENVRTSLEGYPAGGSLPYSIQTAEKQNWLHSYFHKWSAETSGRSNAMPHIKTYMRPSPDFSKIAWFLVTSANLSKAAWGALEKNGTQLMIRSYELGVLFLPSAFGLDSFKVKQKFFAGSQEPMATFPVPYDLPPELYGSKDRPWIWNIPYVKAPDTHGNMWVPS
#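 E. coli-derived human Tdp1, 1 nM final. Cpd preinc 15 min RT; substrate 15 nM final, 5 min RT; AS bead mix 10 ug/ml final, 10 min RT. Signal loss = tyrosine-FITC cleavage. No-enzyme wells = max signal.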
# * = called active by the depositor; ? = inconclusive; / = no result given; [ ] = another dose, or the depositor's remark. Sampled rows, rich in hits. Any-hit rate of the full collection: about 19%. Unless noted, calls follow the shape of the dose curve; as a rule, active = well fitted curve in the direction sought with a large enough effect; inconclusive = small, poorly fitted or top-dose-only effect, or another doubt; inactive = no such curve, though single readings can be large; an effect the other way counts as inactive or inconclusive.
SMILES,DT40 TDP1 no CPT,HepG2 viability,DT40 TDP1 CPT,IL-1B inflam inh,TGFb inhibitor,TDP1 inh
CC(=O)OC[C@@H]1O[C@H](C/C=N\OC[C@@H](C)[C@H](OCc2ccccc2)C(C)C)C=C[C@@H]1OC(C)=O,/,/,/,/,/,2.6%[21 µM]
COCCn1c(=O)c(-c2ccc(Cl)cc2)nc2cnc(N(C)C)nc21,-6.8%,/,-18.7%,/,/,/
Cc1sc(NC(=O)CN2CCOCC2)nc1-c1ccc2c(c1)CCN2S(=O)(=O)c1ccccc1,9.2µM*,-26.3%,20.6µM*,-1.8,?,6.8%
CCCCNc1c(-c2ccc(-c3cccc(Cl)c3)cc2)nc2ccc(Cl)cn12,?,-1.9%,?,-7.0,1.6%,1.2%
O=C(COC(=O)c1ccc2c(c1Cl)C(=O)c1ccccc1C2=O)NC1CC1,?,-9.4%,?,0.0,?,0.6%
Cc1ccc(/C=C/C(=O)N2CC(C)CC(C)C2)o1 (centres undefined),3.26µM*,-28.3%,1.46µM*,?,?,7.5%
C=C[C@@H]1c2ccccc2N(S(=O)(=O)c2ccc(C)cc2)[C@H](c2ccc(OC(C)=O)cc2)C1(C#N)C#N,15.8µM*,-45.0%,15.8µM*,-15.7,?,-0.2%
CC(=O)c1ccc(NC(=O)C2CCCN(C(=O)c3ccc(Cl)cc3)C2)cc1 (centres undefined),20.6µM*,-1.6%,25.9µM*,13.0,0.3%,2.3%
CC(=O)c1ccc(NC(=O)c2ccc(S(=O)(=O)N3CCCC3)cc2)cc1,16.4µM*,-13.0%,?,0.0,-9.9%,3.6%
CCOC(=O)Cn1c(=O)c2c(nc(N3CCOCC3)n2Cc2ccccc2)n(C)c1=O,16.4µM*,-1.5%,?,/,-10.5%,-2.3%
Cc1nc2ccc(S(=O)(=O)Nc3cccc(-c4nc5cccnc5s4)c3C)cc2s1,25.9µM*,-40.8%,?,40.7,-31.4%,2.6%
COc1ccc(S(=O)(=O)N(C)c2ccc(C(=O)N3CCN(C)CC3)cc2)cc1,-28.3%,7.1%,-14.5%,9.7,9.0%,4.4%[56.1 µM]
CCC(C)(C)n1nnnc1C(c1ccc2ncccc2c1)N1CCN(c2ccc(O)cc2)CC1 (centres undefined),-24.7%,-9.8%,-5.6%,-4.4,-0.6%,/
COc1cccc(NC(=O)CSc2c(C)cnc3c2c(=O)n(C)c(=O)n3C)c1,?,-5.4%,?,/,8.8%,-2.6%
CN(C)CCNC(=O)c1cccc(-c2cc(NC=O)c3ncc(-c4cccc(C(F)(F)F)c4)n3c2)c1,5.17µM*,20µM*,3.26µM*,-109.0*,?,/
CCSc1ccccc1C(=O)N1CCN(c2nc3ccccc3s2)CC1,14.6µM*,-12.6%,?,/,?,2.6%
O=C(c1ccc2c(c1)OCCO2)C1CCN(C(=O)c2ccc(F)c(F)c2)CC1,16.4µM*,-18.1%,?,-13.6,-31.0%,0.0%
S=c1nc2ccccc2c2nc(-c3ccccc3Cl)[nH]n12,3.66µM*,-26.6%,3.26µM*,36.5,?,/
Cc1ccc(NC(=O)CSc2nnc(CNC(=O)c3cccs3)o2)c(C)c1,3.7%,-2.5%,2.7%,0.1,-11.3%,2.6%
CCOC(=O)C1CCN(c2ccc([N+](=O)[O-])c(C(C)=O)c2)CC1,?,11.8%,8.5%,33.2,-4.6%,3.6%
COc1ccc(NC(=O)C2=C(C)Nc3nc(SC)nn3C2c2cc(OC)ccc2OC)cc1 (centres undefined),3.2%,-8.6%,4.3%,/,-12.9%,10.5%
Cc1ccc(COCC(CC(C)C)N2CCN(C(=O)c3cccc(C(F)(F)F)c3)CCC2=O)cc1 (centres undefined),?,-12.4%,?,-27.2,?,2.6%
COc1ccc(C2CC(=O)N(Cc3cccc(C)c3)c3c2c(C)nn3-c2nc(C)cc(C)n2)c(OC)c1 (centres undefined),?,4.4%,?,/,-1.0%,4.7%
COCCNc1nc2c(c(=O)n(Cc3cccc(Br)c3)c(=O)n2C)n1C,23.1µM*,-4.1%,?,25.8,?,3.8%
O=C(COC(=O)c1cccs1)Nc1nc(-c2ccccc2)cs1,?,0.7%,2.8%,-5.4,2.0%,2.7%
SMILES,DT40 TDP1 no CPT,HepG2 viability,DT40 TDP1 CPT,IL-1B inflam inh,TGFb inhibitor,TDP1 inh
CN1CCN(c2ccc(CNC(=O)c3cccc4c(-c5ccc(F)c(F)c5)coc34)cc2)CC1,?,-113.6%,?,-10.9,?,/
COc1ccc(OC)c(NC(=S)NCCC(c2ccccc2)c2ccccc2)c1,14.6µM*,-31.5%,?,-3.2,-7.6%,/
CS(=O)(=O)N(CC(=O)N1CCCCCC1)c1cc(Cl)ccc1Cl,-0.5%,-40.4%,-6.1%,-14.4,-26.8%,/
CC(=O)c1cccc(NC(=O)c2ccc([N+](=O)[O-])o2)c1,14.6µM*,-90.3%,8.2µM*,-87.1*,?,/
CCOC(=O)c1cccc(NC(=O)c2cc3c(=O)n(Cc4cccnc4)ccc3nc2C)c1,?,-3.9%,?,/,-25.2%,8.4%
O=C(NC1CCc2ccccc21)c1cc(COc2cncc(Cl)c2)on1 (centres undefined),?,-3.2%,9.2µM*,-61.8*,0.0%,3.8%
CS(=O)(=O)NCCCNc1ccc(Cl)cc1[N+](=O)[O-],-24.5%,-22.2%,-5.1%,-5.0,-1.4%,2.6%
O=C(c1ccc(F)cc1)C1CCN(C(=O)c2ccc(Cl)cc2)CC1,18.4µM*,-9.4%,?,-10.2,?,/
O=c1nc(/C=C/c2ccc(O)c(O)c2)oc2ccccc12,-29.0%,9.0%,-14.4%,-6.0,12.4%,/
O=C(Nc1cccc(S(=O)(=O)N2CCOCC2)c1)C1CCCN(C(=O)c2ccc(Cl)cc2)C1 (centres undefined),?,-13.8%,?,9.4,-12.9%,6.2%
CCOC(=O)n1c(=O)n(Cc2ccc(OC)cc2)c2ccccc21,16.4µM*,-0.9%,?,18.8,-31.5%,/
Cc1ccc(C(=O)N(Cc2cc3ccc(F)cc3nc2N2CCC(O)CC2)CC2CCCO2)cc1 (centres undefined),-5.4%,/,2.1%[9.04 µM],/,/,/
COc1ccc(NC(=O)c2c([N+](=O)[O-])c(C(C)(C)C)nn2C)cc1,?,-17.8%,?,-54.4*,3.4%,4.8%
Oc1ccc(-c2cc(-c3ccc(O)cc3)nc(-c3ccccc3)n2)cc1,?,-56.7%,?,-98.3*,?,/
CC(=O)N1c2c(cc(Br)cc2S(=O)(=O)Nc2ccc(OC(F)(F)F)cc2)CC1C (centres undefined),14.6µM*,-5.3%,18.4µM*,/,?,2.9%
Cc1ccc(S(=O)(=O)N2CCN(CC(=O)Nc3ccc(N4CCOCC4)cc3)CC2)cc1C,-0.9%,8.1%,-11.3%,10.5,10.0%,3.4%
COc1ccc2[nH]c(=O)c(CN(Cc3cccs3)Cc3nnnn3C(C)(C)C)cc2c1,23.1µM*,-16.5%,?,-7.6,6.7%,2.6%

# Source: PubChem BioAssay (National Center for Advancing Translational Sciences (NCATS))
